Most compounds without a hit are left out; they make up all but 4.1% or so of the library.
MEKK2 mut-MEK5 – signal of MEK5 binding to mutant human MEKK2 PB1 domain; AID 1530; percent response, % at 10 µM; 290,000 compounds, 0.35% hits; bead flow cytometry, Alexa488-MEK5 binding to MEKK2 mutant; in the data active = percent response above about 24%, passing the limit was not always enough
CHT block – inhibits the human high affinity choline transporter; CHT-expressing cells, membrane potential dye, choline response; hits give low values; B-score at 10 µM; 310,000 compounds, 0.86% hits;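 active = B-score over 3 SD under the library average, and starting fluorescence ratio not unusually high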;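 also: choline stimulus applied at its EC90 after an EC20 pre-addition; B-score computed on integrated fluorescence ratio after choline addition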
Target sequence (Q9GZV3 whole entry, looked up): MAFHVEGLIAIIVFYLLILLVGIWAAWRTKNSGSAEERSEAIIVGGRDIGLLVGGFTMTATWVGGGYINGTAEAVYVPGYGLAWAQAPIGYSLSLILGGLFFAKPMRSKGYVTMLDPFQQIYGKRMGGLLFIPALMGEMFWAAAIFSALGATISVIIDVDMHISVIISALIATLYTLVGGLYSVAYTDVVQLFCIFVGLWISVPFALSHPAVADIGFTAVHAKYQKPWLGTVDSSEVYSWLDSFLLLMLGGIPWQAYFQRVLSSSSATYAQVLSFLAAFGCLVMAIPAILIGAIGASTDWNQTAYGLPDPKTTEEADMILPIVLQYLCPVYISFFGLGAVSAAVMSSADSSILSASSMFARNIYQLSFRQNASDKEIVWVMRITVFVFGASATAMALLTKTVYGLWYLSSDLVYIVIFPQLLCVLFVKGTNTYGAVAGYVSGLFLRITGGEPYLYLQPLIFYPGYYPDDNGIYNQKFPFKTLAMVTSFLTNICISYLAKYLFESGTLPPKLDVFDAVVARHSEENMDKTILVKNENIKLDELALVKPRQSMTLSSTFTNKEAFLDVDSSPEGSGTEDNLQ
MEKK3 PB1 HTS – raises or lowers MEK5 binding to the human MEKK3 PB1 domain; Q99759; bead-based flow cytometry, Alexa488-MEK5 binding to MEKK3; actives lie on both sides; 0 = blocked by unlabeled MEK5, 100 = vehicle; binding response (% of control), % at 10 µM; 290,000 compounds, 1.4% hits;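 active = binding response more than 3 SD above or below the average of its plate-row segment, actives on both sides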;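 also: Alexa488 bead fluorescence after subtracting the streptavidin-only scavenger bead signal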
CHT PAM – allosteric activators of human choline transporter CHT; CHT-expressing cells, membrane potential dye, choline EC20; hits give high values; LV-AA mutant CHT in HEK293 cells; B-score at 10 µM; 310,000 compounds, 0.49% hits; AID 488977;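 active = initial fluorescence not abnormally high and integrated response B-score, plate-corrected, over 3 SD above library mean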
MEKK2wt PB1 HTS – raises or lowers MEK5 binding to wildtype human MEKK2 PB1 domain; 290,000 compounds, 1.1% hits; Q9Y2U5; binding response (% of control), % at 10 µM; AID 1531; bead flow cytometry, Alexa488-MEK5 binding to MEKK2 WT; actives lie on both sides; in the data active = binding response below about 67% or above about 130%
Mot1-301 SUMO – blocks SUMOylation pathway, rescuing yeast Mot1-301 growth; 320,000 compounds, 1% hits; growth rescue, % at 18.8 µM; AID 2716; S. cerevisiae Mot1-301 growth rescue, ATP luminescence, 38.5C; percent above DMSO median, 100 means doubled;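 active = every valid replicate shows activation above 250% relative to neutral control wells; inactive = the rest, any valid replicate at or below 250%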;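 also: OY570 slx delta 5 strain wells were the positive control but not used for scaling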
CHT block conf – confirmation of human choline transporter CHT inhibitors | CHT-expressing cells, choline membrane potential dye; LV-to-AA substituted CHT, HEK293 cells | CHT activity remaining % of control (hits give low values), % at 10 µM | 2,400 compounds, 70% hits | shares compounds with CHT block;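 active = choline transporter activity left, mean of duplicates at 10 µM, below buffer-only control mean minus 3 SD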;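 also: depolarization triggered by choline at its EC90 following an EC20 pre-addition; 0% = hemicholinium-3 full block and 100% = buffer-only control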
HEK293 CHT ctr – counter-screen for CHT inhibitors: effect in parental HEK293 cells; shares compounds with CHT block; membrane potential dye, choline response; active = decrease or increase beyond buffer ±3SD; membrane potential ratio readout (active if shifted either direction beyond buffer ±3SD; no single direction) at 10 µM; 2,400 compounds, 4% hits;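 also: parental cells lack the transporter so any hit is non-specific; ratio is peak minus trough fluorescence over baseline after EC90 choline challenge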
Numbers without * were called inactive; i = inactive; . = no result given.

SMILES	MEKK2 mut-MEK5	CHT block	MEKK3 PB1 HTS	CHT PAM	MEKK2wt PB1 HTS	Mot1-301 SUMO	CHT block conf	HEK293 CHT ctr
Cc1c(Cc2ccccc2)c(=O)oc2cc(O)ccc12	-2.0	-6.54*	98.0	i	97.0	-0.3	i	i
CSc1ccc(C(=O)C2CCCN(C(=O)c3cccnc3SC)C2)cc1 (configuration not stated)	-14.0	i	71.0	i	61.0	2.1	.	.
C=CCc1ccc(OCCCCNC2CCCC2)c(OC)c1	6.0	i	106.0	i	111.0	19.6	.	.
Cc1cc(C)n2nc(C(=O)NCc3ccccc3)cc2n1	8.0	i	105.0	i	107.0	5.3	.	.
CCOc1ccc2nc(Cl)c(CN(C(=O)c3cnccn3)C3CCCC3)cc2c1	-1.0	i	93.0	i	90.0	19.8	.	.
N#C/C(=N\Nc1cccc(C(F)(F)F)c1)C(=O)c1ccsc1	-18.0	-10.1*	90.0	i	86.0	8.7	35.0%*	i
CN1CCN(C(=O)CCC(=O)c2ccc(F)cc2)CC1	8.0	i	103.0	i	103.0	8.2	.	.
Cc1ccc(C(=O)NNC(=O)Cn2ccc(C(F)(F)F)n2)o1	.	i	.	i	.	-0.7	.	.
COc1ccc(N2C(=O)C(CC(=O)Nc3ccccc3)N(CCc3ccc(OC)c(OC)c3)C2=O)cc1 (configuration not stated)	-4.0	-8.74*	97.0	i	98.0	13.2	i	i
CCOC(=O)c1c(C)[nH]c(C)c1S(=O)(=O)N(C)CC(=O)NCc1ccc(F)cc1	3.0	i	104.0	i	108.0	184.9	.	.
CCCCCCn1c(=O)c(F)cn(Cc2ccc(OC)c([N+](=O)[O-])c2)c1=O	3.0	-6.68*	102.0	i	98.0	423.8	i	i
CN(CC(=O)Nc1ccccc1Sc1ccccc1)C1CCCCC1	7.0	i	105.0	i	108.0	5.9	.	.
CCOC(=O)c1cc2c(s1)-c1c(C)cccc1OC2	1.0	-6.79*	105.0	i	105.0	1.4	67.8%*	i
COc1ccc(C(=O)CSc2nc(C)cc(=O)[nH]2)cc1	7.0	-5.62*	102.0	i	102.0	96.2	i	i
O=C(O)c1cn2c3c(ccc(Cl)c3c1=O)OCC2	6.0	i	100.0	i	104.0	10.3	.	.
O=C(Nc1ccccc1)C1=C[C@H](c2csc3ccccc23)C[C@H](OCc2ccc(CO)cc2)O1	-1.0	i	107.0	i	105.0	-9.9	.	.
O=C(Nc1nc2c(Br)cccc2s1)C1CC1	-4.0	-5.67*	100.0	i	91.0	10.1	i	i
CC1(C)C(C=C(Cl)Cl)C1C(=O)Nc1ccc(S(=O)(=O)Nc2ncccn2)cc1 (configuration not stated)	7.0	-5.06*	105.0	i	107.0	5.0	33.0%*	i
C=CCn1c(SCC(=O)NC(=O)NC2CCCC2)nnc1C1CCCCC1	2.0	-4.99*	84.0	i	98.0	-0.5	68.2%*	i
Cc1ccccc1NC(=O)c1cccc(S(=O)(=O)Oc2ccc([N+](=O)[O-])cc2)c1	-5.0	-5.72*	88.0	i	91.0	-7.2	i	i
C(=N\Nc1nccc(-c2cccnc2)n1)/c1ccccc1	-2.0	-12*	98.0	i	99.0	-15.8	i	i
c1ccc(N2CCN(Cc3ccnc4ccccc34)CC2)cc1	9.0	-10.9*	108.0	i	122.0	-3.0	i	i
O=C(CCCCCCN1C(=O)c2ccccc2C1=O)N1CCC(c2ccccc2)C1 (configuration not stated)	-1.0	-6.08*	100.0	i	107.0	10.7	i	i
CC(C)OC(=O)/C(=C/c1ccc2c(c1)c1ccccc1n2C)NC(=O)c1ccccc1	5.0	i	103.0	i	104.0	311.3	.	.
O=C(O)CSCC(=O)N1CCN(c2ccnc3cc(Cl)ccc23)CC1	-6.0	i	93.0	i	94.0	-17.7	.	.
SMILES	MEKK2 mut-MEK5	CHT block	MEKK3 PB1 HTS	CHT PAM	MEKK2wt PB1 HTS	Mot1-301 SUMO	CHT block conf	HEK293 CHT ctr
Cc1ccc(-c2nnc(N3CCCCC3)c3ccccc23)cc1S(=O)(=O)N1CCN(C)CC1	6.0	-7.27*	102.0	i	103.0	-1.2	41.9%*	i
COc1cc(-c2nnc(SC/C=C/c3ccccc3)n2N)cc(OC)c1OC	-4.0	-5.23*	100.0	i	99.0	1.4	67.3%*	i
Cc1ccc(S(=O)(=O)N2CCN(c3c([N+](=O)[O-])cc(C(F)(F)F)cc3[N+](=O)[O-])CC2)cc1	-2.0	i	109.0	i	107.0	-5.1	.	.
COc1ccc(N2CCN(C3CCCN(C(=O)CCN4CCCCO4)C3)CC2)cc1 (configuration not stated)	6.0	.	104.0	.	103.0	.	.	.
Brc1ccc(-c2noc3c2-c2nc(C4CCCCC4)sc2CC3)cc1	-2.0	i	104.0	i	100.0	63.8	.	.
CCOC(=O)C1=C(C)N=c2s/c(=C/c3cccc([N+](=O)[O-])c3O)c(=O)n2C1c1cc(OC)c(OC)c(OC)c1 (configuration not stated)	-6.0	-9.83*	91.0	i	86.0	-8.7	28.4%*	i
CCN(Cc1ccncc1)Cc1ccc(Br)cc1	10.0	i	101.0	i	106.0	16.7	.	.
CCSc1nnc([C@H](Cc2ccccc2)NC(=O)OC(C)(C)C)o1	0.0	-7.02*	101.0	i	96.0	3.3	i	i
Cc1ccc(NC(=O)CSc2nnc(-c3ccco3)o2)cc1	-3.0	i	110.0	i	102.0	.	.	.
O=C(Nc1ccccc1OC(F)F)c1cccc(S(=O)(=O)N2CCCC2)c1	-9.0	-5.07*	102.0	i	96.0	0.3	55.6%*	i
CCOc1ccc([C@@H]2CC=C(C(=O)O)[C@H](c3cccc(Cl)c3)N2S(=O)(=O)c2ccc(C)cc2)cc1	.	-6.14*	.	i	.	-0.4	61.8%*	i
CC1CCCC(C)N1CCCNC(=O)c1ccc2c(c1)NC(=O)c1ccccc1S2 (configuration not stated)	9.0	-5.24*	94.0	i	112.0	1.6	39.7%*	i
C/C(N)=C(/C#N)C(=O)CSc1nc2ccccc2n1CC(C)C	-9.0	i	98.0	i	87.0	13.5	.	.
COc1ccccc1NC(=O)Nc1cc(NC(=O)Nc2ccccc2OC)c(C)nc1C	-2.0	i	100.0	i	102.0	-2.2	.	.
